# From publication PMC7862700, “An all-to-all approach to the identification of sequence-specific readers for epigenetic DNA modifications on cytosine”
# Legend:
# Assay in all cases: DAPPL (digital affinity profiling via proximity ligation, sequencing); 10 mM Tris-HCl pH 7.5, 50 mM NaCl, 1 mM DTT, 4% glycerol, room temperature, 30 min; GST-TFs on glutathione beads, 16-mer random dsDNA library, 0.1% formaldehyde crosslink after washing; high values mean tight binding
# [1] = target: T1, FEV (Homo sapiens, UniProt Q99581 1-238); settings: protein: recombinant; tags: N-terminal GST; dsDNA, one strand shown
# T1 sequence: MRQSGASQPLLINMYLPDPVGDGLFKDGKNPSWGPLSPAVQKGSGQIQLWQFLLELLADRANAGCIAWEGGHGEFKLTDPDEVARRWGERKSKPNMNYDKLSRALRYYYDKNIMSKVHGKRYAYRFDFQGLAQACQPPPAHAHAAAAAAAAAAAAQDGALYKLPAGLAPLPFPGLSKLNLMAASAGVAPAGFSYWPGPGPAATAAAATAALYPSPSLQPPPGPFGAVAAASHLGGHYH
# Summary of the method: (§1)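 Binding signal is given per hexamer as its read frequency for a factor divided by its frequency in the tag-only sample. GST-fused human transcription factors were expressed in yeast, captured on glutathione beads, barcoded with DNA and pooled with that sample, then incubated with 200 nmole of a 16-mer random double-stranded DNA library in Tris/NaCl/DTT/glycerol buffer for 30 min at room temperature. The pools were then washed, crosslinked, proximity-ligated, amplified by PCR and sequenced on an Illumina NextSeq500.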
# [2] = target: ETV5 (Homo sapiens, UniProt P41161 1-510); settings: protein: recombinant; tags: N-terminal GST; dsDNA, one strand shown
# Summary of the method: as §1
# [3] = target: HSF1 (Homo sapiens, UniProt Q00613 1-529); settings: protein: recombinant; tags: N-terminal GST; chain copies: 3; dsDNA, one strand shown
# Summary of the method: as §1
# [4] = target: T2, SPIC (Homo sapiens, UniProt Q8N5J4 1-248); settings: protein: recombinant; tags: N-terminal GST; dsDNA, one strand shown
# T2 sequence: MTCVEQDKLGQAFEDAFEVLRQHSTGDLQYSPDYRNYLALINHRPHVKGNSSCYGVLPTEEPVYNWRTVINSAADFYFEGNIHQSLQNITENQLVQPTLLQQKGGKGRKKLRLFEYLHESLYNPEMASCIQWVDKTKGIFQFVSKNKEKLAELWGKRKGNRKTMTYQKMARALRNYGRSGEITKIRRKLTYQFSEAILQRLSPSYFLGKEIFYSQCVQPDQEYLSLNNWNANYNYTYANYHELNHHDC
# Summary of the method: as §1
# [5] = target: ELF4 (Homo sapiens, UniProt Q99607 1-663); settings: protein: recombinant; tags: N-terminal GST; dsDNA, one strand shown
# Summary of the method: as §1
# [6] = target: T3, ELK4 (Homo sapiens, UniProt P28324-2 1-405); settings: protein: recombinant; tags: N-terminal GST; dsDNA, one strand shown
# T3 sequence: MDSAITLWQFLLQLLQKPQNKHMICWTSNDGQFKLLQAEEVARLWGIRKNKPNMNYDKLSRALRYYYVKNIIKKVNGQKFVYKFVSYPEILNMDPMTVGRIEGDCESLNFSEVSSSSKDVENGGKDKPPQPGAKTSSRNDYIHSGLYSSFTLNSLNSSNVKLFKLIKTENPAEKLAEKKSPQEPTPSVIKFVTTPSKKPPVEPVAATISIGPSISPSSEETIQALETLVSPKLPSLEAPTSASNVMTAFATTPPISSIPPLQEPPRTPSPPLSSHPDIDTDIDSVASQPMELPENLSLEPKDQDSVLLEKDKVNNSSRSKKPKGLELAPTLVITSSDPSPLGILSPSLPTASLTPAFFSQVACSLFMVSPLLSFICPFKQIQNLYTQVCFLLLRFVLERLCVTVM
# Summary of the method: as §1
# [7] = target: T4, ETV2 (Homo sapiens, UniProt O00321 1-342); settings: protein: recombinant; tags: N-terminal GST; dsDNA, one strand shown
# T4 sequence: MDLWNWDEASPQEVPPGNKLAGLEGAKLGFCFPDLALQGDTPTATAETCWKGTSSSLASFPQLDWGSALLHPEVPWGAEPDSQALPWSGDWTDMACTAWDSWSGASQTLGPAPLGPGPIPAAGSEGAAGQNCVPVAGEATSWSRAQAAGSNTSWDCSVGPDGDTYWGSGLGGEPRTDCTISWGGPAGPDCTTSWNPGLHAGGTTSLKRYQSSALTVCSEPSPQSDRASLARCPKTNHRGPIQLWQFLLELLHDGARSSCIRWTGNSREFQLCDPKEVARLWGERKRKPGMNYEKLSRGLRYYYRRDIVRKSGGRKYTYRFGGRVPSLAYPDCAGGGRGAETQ
# Summary of the method: as §1
# [8] = target: T5, ELF3 (Homo sapiens, UniProt P78545 1-371); settings: protein: recombinant; tags: N-terminal GST; dsDNA, one strand shown
# T5 sequence: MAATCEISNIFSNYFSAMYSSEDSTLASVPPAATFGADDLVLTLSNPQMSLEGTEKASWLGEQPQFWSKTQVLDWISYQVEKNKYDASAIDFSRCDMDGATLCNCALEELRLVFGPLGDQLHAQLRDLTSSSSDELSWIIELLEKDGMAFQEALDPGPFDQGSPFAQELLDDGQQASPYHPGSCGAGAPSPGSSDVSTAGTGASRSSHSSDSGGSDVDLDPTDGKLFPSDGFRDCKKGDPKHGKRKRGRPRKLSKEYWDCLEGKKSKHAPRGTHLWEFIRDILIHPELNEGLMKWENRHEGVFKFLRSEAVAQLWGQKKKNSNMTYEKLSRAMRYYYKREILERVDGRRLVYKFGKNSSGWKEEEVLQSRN
# Summary of the method: as §1
# [9] = target: CRX (Homo sapiens, UniProt O43186 1-299); settings: protein: recombinant; tags: N-terminal GST; dsDNA, one strand shown
# Summary of the method: as §1
# [10] = target: ETV1 (Homo sapiens, UniProt P50549 1-477); settings: protein: recombinant; tags: N-terminal GST; dsDNA, one strand shown
# Summary of the method: as §1
# [11] = target: T6, ERF (Homo sapiens, UniProt P50548 1-548); settings: protein: recombinant; tags: N-terminal GST; dsDNA, one strand shown
# T6 sequence: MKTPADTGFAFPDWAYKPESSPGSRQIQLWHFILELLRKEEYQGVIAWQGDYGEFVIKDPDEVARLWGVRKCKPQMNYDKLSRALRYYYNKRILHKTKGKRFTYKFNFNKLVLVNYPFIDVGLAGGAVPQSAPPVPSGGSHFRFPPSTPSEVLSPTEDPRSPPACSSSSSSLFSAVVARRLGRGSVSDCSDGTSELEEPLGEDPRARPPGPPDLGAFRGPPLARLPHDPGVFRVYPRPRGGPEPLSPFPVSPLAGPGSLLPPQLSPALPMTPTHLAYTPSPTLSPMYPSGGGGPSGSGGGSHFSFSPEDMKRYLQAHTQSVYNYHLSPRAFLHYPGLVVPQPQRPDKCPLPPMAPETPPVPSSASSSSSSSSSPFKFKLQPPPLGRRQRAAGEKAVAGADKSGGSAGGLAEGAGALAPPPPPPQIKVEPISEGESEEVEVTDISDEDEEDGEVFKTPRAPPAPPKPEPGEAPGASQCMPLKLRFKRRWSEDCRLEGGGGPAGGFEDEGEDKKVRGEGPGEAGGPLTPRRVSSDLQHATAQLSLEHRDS
# Summary of the method: as §1
# [12] = target: T7, ETV3L (Homo sapiens, UniProt Q6ZN32 1-361); settings: protein: recombinant; tags: N-terminal GST; dsDNA, one strand shown
# T7 sequence: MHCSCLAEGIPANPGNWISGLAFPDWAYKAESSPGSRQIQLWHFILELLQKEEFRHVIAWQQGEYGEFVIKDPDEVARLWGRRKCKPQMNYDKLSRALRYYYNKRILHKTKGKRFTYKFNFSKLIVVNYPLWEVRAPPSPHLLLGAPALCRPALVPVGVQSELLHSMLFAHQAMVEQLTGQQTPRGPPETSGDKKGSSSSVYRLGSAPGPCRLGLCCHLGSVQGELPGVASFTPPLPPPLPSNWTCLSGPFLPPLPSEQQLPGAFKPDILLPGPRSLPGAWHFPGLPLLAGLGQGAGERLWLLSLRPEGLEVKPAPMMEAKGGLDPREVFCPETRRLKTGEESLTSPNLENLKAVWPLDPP
# Summary of the method: as §1
# [13] = target: T8, ETS2 (Homo sapiens, UniProt P15036 1-469); settings: protein: recombinant; tags: N-terminal GST; dsDNA, one strand shown
# T8 sequence: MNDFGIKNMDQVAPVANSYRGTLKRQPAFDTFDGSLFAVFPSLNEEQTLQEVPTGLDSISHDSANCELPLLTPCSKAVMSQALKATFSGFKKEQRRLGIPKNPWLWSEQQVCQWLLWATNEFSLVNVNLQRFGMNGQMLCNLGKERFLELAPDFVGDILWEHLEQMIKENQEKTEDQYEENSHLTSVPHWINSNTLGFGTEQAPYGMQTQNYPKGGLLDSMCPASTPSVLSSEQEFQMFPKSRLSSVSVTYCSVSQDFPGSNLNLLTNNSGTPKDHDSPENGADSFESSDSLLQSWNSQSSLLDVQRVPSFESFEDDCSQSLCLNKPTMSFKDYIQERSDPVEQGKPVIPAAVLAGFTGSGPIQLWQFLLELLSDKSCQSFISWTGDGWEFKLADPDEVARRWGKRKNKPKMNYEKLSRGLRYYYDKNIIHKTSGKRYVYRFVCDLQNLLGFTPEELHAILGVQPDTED
# Summary of the method: as §1
# [14] = target: T9, SPDEF (Homo sapiens, UniProt O95238 1-335); settings: protein: recombinant; tags: N-terminal GST; dsDNA, one strand shown
# T9 sequence: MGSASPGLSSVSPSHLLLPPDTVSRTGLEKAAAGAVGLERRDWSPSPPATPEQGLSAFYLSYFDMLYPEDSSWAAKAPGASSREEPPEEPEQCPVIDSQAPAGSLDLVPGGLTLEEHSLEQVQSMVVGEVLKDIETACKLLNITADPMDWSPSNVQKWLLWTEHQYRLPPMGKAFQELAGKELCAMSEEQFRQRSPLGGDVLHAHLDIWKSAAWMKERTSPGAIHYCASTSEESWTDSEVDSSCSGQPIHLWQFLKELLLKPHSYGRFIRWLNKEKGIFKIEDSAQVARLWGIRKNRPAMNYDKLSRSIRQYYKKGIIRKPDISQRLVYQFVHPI
# Summary of the method: as §1
# [15] = target: T10, ETV7 (Homo sapiens, UniProt Q9Y603 1-341); settings: protein: recombinant; tags: N-terminal GST; dsDNA, one strand shown
# T10 sequence: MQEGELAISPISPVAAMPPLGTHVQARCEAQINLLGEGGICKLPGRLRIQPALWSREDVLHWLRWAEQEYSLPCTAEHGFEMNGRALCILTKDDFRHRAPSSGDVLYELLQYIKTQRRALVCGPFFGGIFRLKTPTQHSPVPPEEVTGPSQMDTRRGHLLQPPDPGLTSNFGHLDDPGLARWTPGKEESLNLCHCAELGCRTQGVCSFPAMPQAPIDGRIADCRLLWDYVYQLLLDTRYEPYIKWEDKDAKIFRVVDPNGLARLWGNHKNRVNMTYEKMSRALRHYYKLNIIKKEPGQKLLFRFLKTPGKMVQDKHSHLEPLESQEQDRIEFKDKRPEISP
# Summary of the method: as §1
# [16] = target: T11, ELF5 (Homo sapiens, UniProt Q9UKW6-2 1-255); settings: protein: recombinant; tags: N-terminal GST; dsDNA, one strand shown
# T11 sequence: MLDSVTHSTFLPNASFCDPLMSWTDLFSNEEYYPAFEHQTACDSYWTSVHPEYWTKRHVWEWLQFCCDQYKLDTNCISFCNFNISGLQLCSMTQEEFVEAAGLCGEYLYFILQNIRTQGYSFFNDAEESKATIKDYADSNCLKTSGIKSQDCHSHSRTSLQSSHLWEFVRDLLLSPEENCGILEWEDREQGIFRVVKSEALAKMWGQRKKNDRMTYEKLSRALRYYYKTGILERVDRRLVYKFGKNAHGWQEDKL
# Summary of the method: as §1
# [17] = target: T12, ETV3 (Homo sapiens, UniProt P41162-2 1-143); settings: protein: recombinant; tags: N-terminal GST; dsDNA, one strand shown
# T12 sequence: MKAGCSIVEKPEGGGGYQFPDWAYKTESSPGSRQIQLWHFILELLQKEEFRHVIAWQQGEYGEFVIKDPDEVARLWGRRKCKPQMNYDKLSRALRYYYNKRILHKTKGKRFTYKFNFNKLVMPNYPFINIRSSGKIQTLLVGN
# Summary of the method: as §1
# [18] = target: ETV6 (Homo sapiens, UniProt P41212 1-452); settings: protein: recombinant; tags: N-terminal GST; dsDNA, one strand shown
# Summary of the method: as §1
# ETV5, sequence (P41161 whole entry): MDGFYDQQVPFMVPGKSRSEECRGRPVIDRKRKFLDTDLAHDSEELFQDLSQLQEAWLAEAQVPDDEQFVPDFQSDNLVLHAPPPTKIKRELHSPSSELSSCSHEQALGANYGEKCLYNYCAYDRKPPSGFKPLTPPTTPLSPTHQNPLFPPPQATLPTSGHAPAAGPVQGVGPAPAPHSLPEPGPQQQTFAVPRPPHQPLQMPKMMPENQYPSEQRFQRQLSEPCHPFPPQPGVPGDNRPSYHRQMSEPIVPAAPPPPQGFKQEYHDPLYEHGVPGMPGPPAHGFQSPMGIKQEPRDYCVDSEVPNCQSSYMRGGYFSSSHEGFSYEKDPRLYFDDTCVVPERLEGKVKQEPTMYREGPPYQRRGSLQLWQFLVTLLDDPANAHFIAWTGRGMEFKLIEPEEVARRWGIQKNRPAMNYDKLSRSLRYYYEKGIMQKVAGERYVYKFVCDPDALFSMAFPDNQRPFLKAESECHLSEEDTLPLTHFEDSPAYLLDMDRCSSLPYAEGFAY
# ETV1, sequence (P50549 whole entry): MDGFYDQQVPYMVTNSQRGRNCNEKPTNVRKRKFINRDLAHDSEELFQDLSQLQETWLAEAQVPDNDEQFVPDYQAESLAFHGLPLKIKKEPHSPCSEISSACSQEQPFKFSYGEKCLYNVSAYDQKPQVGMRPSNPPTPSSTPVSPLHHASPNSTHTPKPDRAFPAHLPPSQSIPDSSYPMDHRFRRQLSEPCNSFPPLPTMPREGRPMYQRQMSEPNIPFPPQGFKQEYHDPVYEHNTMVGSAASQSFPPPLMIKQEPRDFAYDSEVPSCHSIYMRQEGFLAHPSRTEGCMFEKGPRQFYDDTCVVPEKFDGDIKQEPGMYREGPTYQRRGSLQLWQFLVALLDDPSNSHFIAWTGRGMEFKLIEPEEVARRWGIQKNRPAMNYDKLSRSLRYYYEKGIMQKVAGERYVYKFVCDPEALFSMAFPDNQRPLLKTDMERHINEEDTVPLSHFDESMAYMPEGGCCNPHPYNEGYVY
# ELF4, sequence (Q99607 whole entry): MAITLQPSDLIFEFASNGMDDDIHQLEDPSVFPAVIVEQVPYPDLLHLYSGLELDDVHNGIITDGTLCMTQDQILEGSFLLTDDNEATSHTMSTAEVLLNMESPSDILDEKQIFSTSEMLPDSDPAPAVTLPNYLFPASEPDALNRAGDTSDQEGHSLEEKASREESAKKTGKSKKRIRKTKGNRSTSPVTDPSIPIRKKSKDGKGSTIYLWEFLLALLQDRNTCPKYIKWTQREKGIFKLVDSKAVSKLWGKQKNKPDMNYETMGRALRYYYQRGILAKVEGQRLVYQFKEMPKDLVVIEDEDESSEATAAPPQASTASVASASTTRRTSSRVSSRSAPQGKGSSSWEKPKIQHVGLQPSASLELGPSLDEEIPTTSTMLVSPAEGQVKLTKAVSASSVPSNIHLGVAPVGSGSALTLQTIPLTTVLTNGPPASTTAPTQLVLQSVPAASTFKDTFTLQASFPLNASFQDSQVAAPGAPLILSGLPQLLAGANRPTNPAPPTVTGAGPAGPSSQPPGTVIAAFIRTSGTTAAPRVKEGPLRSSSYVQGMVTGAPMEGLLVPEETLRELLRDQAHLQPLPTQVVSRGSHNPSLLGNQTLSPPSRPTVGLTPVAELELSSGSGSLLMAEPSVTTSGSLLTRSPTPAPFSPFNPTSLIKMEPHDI
# HSF1, sequence (Q00613 whole entry): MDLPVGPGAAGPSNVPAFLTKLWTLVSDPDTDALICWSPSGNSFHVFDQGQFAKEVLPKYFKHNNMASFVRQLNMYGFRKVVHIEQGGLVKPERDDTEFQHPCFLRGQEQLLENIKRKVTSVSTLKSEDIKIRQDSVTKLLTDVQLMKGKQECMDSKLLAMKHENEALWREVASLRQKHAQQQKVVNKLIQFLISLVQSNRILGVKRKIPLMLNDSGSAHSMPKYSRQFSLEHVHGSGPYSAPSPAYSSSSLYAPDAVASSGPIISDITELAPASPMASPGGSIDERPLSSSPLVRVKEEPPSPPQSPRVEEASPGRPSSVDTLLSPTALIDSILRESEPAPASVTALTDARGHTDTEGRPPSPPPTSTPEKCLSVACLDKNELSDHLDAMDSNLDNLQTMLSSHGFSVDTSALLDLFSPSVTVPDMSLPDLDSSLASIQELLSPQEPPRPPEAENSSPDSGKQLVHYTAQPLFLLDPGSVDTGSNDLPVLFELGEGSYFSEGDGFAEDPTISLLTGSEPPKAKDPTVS
# ETV6, sequence (P41212 whole entry): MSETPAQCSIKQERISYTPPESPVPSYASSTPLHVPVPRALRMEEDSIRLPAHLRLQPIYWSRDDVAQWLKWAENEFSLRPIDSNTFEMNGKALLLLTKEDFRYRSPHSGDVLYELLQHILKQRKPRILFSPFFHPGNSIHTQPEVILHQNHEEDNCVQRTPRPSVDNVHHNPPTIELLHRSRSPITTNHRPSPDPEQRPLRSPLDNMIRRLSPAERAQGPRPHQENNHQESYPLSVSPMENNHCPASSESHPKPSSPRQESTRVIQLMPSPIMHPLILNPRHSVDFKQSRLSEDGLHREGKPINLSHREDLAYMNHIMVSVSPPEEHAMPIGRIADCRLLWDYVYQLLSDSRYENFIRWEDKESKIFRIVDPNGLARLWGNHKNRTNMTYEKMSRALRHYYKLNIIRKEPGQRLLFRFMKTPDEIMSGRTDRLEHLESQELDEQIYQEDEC
# CRX, sequence (O43186 whole entry): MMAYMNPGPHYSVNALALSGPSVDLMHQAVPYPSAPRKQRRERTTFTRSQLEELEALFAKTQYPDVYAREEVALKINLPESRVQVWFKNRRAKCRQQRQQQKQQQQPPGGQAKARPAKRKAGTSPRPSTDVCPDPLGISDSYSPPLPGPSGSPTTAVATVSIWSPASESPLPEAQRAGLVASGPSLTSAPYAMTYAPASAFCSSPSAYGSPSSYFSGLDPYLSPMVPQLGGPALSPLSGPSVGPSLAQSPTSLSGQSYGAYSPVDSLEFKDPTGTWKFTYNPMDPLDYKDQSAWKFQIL
sequence,measurement,setting,value
GATGCT,binding signal,[1],"1.23 fold enrichment (6-mer frequency, TF over GST control)"
same,binding signal,[2],"1.29 fold enrichment (6-mer frequency, TF over GST control)"
same,binding signal,[3],"1.13 fold enrichment (6-mer frequency, TF over GST control)"
same,binding signal,[4],"1.35 fold enrichment (6-mer frequency, TF over GST control)"
same,binding signal,[5],"1.26 fold enrichment (6-mer frequency, TF over GST control)"
same,binding signal,[6],"1.28 fold enrichment (6-mer frequency, TF over GST control)"
same,binding signal,[7],"1.18 fold enrichment (6-mer frequency, TF over GST control)"
same,binding signal,[8],"1.3 fold enrichment (6-mer frequency, TF over GST control)"
same,binding signal,[9],"1.06 fold enrichment (6-mer frequency, TF over GST control)"
same,binding signal,[10],"1.27 fold enrichment (6-mer frequency, TF over GST control)"
same,binding signal,[11],"1.3 fold enrichment (6-mer frequency, TF over GST control)"
same,binding signal,[12],"1.28 fold enrichment (6-mer frequency, TF over GST control)"
same,binding signal,[13],"1.25 fold enrichment (6-mer frequency, TF over GST control)"
same,binding signal,[14],"1.2 fold enrichment (6-mer frequency, TF over GST control)"
same,binding signal,[15],"1.29 fold enrichment (6-mer frequency, TF over GST control)"
same,binding signal,[16],"1.21 fold enrichment (6-mer frequency, TF over GST control)"
same,binding signal,[17],"1.29 fold enrichment (6-mer frequency, TF over GST control)"
same,binding signal,[18],"1.16 fold enrichment (6-mer frequency, TF over GST control)"
